Results on two sequences are retold here after publication PMC7862700, “An all-to-all approach to the identification of sequence-specific readers for epigenetic DNA modifications on cytosine”.

Common to all, as to assay: DAPPL (digital affinity profiling via proximity ligation, sequencing); 10 mM Tris-HCl pH 7.5, 50 mM NaCl, 1 mM DTT, 4% glycerol, room temperature, 30 min; GST-TFs on glutathione beads, 16-mer random dsDNA library, 0.1% formaldehyde crosslink after washing; high values mean tight binding
Holding throughout (conditions): protein: recombinant; tags: N-terminal GST; dsDNA, one strand shown

One assay has as its target T1, FLI1 (Homo sapiens, UniProt Q01543 1-452).
T1 sequence: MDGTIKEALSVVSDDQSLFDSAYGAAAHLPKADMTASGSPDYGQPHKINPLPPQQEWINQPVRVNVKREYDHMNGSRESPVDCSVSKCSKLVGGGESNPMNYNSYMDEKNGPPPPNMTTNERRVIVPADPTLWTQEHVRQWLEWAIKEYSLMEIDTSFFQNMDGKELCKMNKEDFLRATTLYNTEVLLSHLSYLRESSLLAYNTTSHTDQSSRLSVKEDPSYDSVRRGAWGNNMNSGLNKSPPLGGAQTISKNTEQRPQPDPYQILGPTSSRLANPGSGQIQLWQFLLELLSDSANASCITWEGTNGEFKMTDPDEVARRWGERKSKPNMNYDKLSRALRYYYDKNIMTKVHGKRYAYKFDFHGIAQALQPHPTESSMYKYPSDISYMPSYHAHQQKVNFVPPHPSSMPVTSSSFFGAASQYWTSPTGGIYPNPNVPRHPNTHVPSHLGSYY
The method in brief:
(§1)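 Human transcription factors were made in yeast as GST fusions, captured on glutathione beads and barcoded with DNA. With a tag-only sample included, the pool was incubated with 200 nmole of a random double-stranded 16-mer DNA library in Tris/NaCl/DTT/glycerol buffer at room temperature for 30 min, then crosslinked with 0.1% formaldehyde after washing, ligated by proximity, amplified and sequenced. For binding signal, each hexamer's read frequency for a factor is divided by its frequency for the tag-only sample.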

For a further assay, the target named is T2, ELK1 (Homo sapiens, UniProt P19419 1-428).
T2 sequence: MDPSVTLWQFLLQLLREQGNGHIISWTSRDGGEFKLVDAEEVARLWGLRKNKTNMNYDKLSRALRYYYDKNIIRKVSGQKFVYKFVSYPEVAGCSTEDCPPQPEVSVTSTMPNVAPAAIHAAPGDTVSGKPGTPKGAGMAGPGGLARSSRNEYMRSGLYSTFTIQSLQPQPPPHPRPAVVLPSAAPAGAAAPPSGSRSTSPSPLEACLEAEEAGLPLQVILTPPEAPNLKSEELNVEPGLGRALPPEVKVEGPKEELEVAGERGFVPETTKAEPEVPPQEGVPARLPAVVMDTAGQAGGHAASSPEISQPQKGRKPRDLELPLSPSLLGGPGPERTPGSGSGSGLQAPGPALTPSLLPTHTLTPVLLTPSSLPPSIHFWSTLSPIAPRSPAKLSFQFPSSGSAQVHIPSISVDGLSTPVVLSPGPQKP
The procedure, abridged: as §1

For a further assay, the target named is T3, ELF3 (Homo sapiens, UniProt P78545 1-371).
T3 sequence: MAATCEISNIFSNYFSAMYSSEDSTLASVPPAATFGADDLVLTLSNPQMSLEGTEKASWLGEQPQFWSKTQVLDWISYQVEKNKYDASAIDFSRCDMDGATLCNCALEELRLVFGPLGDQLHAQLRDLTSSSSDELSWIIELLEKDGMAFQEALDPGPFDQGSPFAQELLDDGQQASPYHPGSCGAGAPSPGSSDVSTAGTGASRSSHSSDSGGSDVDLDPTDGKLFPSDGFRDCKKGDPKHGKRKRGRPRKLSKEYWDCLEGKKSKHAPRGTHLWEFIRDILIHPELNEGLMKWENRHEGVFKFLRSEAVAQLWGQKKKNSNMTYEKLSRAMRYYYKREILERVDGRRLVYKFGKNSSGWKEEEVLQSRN
The method in brief:
as §1

The target in the next assay is T4, ERF (Homo sapiens, UniProt P50548 1-548).
T4 sequence: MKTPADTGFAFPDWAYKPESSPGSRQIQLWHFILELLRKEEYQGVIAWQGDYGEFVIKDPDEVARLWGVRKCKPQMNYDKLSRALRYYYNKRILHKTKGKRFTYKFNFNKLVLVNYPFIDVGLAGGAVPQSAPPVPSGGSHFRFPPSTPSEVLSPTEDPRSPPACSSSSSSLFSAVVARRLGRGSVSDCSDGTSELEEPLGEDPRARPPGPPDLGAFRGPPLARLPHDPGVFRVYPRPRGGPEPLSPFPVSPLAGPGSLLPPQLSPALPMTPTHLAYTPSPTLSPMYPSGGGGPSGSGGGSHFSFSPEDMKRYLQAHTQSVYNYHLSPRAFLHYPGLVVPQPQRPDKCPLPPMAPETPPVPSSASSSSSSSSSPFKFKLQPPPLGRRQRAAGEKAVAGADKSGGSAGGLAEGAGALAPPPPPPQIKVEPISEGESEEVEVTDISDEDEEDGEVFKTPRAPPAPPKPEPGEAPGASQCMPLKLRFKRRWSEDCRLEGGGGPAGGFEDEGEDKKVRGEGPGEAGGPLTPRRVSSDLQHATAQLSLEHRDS
The method in brief:
as §1

The target in another assay is T5, ETV3L (Homo sapiens, UniProt Q6ZN32 1-361).
T5 sequence: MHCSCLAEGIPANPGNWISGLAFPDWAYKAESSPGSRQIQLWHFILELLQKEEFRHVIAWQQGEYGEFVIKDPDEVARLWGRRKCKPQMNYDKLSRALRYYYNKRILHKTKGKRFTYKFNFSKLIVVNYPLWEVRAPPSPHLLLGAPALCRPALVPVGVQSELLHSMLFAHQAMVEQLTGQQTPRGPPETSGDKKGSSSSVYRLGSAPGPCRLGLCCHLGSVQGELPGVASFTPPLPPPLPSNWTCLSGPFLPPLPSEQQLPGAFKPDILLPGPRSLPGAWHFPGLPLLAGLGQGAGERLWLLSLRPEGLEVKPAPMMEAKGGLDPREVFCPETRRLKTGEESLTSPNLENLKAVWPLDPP
The method in brief:
as §1

The target of the next assay is T6, ETS2 (Homo sapiens, UniProt P15036 1-469).
T6 sequence: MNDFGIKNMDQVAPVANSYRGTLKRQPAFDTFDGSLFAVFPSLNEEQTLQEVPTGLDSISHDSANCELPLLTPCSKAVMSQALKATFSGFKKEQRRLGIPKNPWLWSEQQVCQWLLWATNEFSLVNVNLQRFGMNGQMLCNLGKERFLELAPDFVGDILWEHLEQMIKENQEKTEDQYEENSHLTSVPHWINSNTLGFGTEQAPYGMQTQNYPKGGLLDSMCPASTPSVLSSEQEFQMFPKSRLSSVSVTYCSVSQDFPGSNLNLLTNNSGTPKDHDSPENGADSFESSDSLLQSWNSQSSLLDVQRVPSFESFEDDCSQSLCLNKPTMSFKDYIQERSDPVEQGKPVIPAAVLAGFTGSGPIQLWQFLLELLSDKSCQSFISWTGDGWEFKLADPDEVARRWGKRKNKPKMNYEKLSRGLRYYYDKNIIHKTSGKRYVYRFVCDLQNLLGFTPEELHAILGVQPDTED
The method in brief:
as §1

In the next assay the target is T7, ETV7 (Homo sapiens, UniProt Q9Y603 1-341).
T7 sequence: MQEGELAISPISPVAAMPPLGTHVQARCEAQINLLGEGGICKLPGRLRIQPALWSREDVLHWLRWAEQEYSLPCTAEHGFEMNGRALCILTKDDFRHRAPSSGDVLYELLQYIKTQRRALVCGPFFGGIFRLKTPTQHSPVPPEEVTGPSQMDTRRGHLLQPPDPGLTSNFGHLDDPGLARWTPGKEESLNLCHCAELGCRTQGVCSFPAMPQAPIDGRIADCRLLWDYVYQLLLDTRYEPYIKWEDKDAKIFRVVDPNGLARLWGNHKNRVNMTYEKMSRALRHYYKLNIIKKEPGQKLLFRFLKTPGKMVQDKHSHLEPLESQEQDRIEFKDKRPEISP
The method in brief: as §1

A further assay concerns the target T8, ERG (Homo sapiens, UniProt P11308 1-479).
T8 sequence: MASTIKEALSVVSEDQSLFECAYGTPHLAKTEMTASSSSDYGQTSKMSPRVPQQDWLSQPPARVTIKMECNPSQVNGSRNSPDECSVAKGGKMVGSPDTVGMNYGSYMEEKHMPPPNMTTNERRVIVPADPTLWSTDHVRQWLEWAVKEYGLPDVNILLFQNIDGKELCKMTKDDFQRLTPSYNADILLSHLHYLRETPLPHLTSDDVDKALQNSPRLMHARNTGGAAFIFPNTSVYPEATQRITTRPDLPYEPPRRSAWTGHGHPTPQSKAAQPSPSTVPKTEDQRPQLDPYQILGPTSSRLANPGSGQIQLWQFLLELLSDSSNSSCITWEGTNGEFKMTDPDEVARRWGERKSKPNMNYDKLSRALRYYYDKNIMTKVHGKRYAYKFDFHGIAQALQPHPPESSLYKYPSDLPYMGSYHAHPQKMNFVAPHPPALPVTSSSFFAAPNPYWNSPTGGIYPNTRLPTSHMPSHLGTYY
The procedure, abridged: as §1

The next assay has as its target ELF1 (Homo sapiens, UniProt P32519 1-619). The method in brief:
as §1

The target of a further assay is T9, EHF (Homo sapiens, UniProt Q9NZC4 1-300).
T9 sequence: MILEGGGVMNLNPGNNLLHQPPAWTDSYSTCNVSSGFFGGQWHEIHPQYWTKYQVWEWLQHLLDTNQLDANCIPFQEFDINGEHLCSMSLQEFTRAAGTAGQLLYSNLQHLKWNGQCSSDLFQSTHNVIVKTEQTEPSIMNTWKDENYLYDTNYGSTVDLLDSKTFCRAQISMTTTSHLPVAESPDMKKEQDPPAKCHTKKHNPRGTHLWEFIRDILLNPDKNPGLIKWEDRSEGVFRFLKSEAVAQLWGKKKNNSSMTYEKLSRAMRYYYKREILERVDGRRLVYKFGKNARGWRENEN
The method in brief:
as §1

For a further assay, the target named is SPIB (Homo sapiens, UniProt Q01892 1-262). The procedure, abridged:
as §1

Another assay deals with T10, ELK3 (Homo sapiens, UniProt P41970 1-407).
T10 sequence: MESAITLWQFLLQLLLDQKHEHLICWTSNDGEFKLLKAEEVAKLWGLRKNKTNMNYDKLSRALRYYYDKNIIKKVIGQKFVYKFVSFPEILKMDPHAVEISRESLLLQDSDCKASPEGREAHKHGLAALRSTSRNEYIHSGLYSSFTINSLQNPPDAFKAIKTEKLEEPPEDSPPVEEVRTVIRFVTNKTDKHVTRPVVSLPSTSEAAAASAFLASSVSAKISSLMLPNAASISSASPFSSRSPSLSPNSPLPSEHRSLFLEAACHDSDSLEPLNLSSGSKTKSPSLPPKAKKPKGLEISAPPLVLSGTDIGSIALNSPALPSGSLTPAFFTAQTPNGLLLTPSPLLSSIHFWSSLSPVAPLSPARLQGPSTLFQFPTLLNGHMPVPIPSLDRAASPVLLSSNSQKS
The procedure, abridged: as §1

The target in a further assay is T11, SPIC (Homo sapiens, UniProt Q8N5J4 1-248).
T11 sequence: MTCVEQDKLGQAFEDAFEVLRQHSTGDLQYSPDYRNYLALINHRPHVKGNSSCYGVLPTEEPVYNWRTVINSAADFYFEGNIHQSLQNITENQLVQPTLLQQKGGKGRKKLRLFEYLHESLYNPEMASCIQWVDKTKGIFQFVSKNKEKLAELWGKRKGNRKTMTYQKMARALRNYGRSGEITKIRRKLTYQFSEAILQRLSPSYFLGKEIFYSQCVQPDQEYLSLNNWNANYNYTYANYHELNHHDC
The method in brief: as §1

Another assay concerns the target ELF4 (Homo sapiens, UniProt Q99607 1-663). The method in brief:
as §1

The next assay deals with T12, ELK4 (Homo sapiens, UniProt P28324-2 1-405).
T12 sequence: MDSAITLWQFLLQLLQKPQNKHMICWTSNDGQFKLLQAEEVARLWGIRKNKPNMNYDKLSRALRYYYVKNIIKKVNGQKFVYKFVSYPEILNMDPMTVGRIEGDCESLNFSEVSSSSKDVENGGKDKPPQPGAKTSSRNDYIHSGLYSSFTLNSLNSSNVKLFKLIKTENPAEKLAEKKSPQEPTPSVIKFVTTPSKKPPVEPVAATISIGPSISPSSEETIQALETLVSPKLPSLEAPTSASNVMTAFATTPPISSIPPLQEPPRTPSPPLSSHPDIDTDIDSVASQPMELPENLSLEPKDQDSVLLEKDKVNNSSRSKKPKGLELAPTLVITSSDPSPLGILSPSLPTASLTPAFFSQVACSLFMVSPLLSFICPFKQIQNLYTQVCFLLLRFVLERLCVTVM
The procedure, abridged: as §1

For another assay, the target named is ETV1 (Homo sapiens, UniProt P50549 1-477). The method in brief: as §1
Sequence of ETV1 (P50549 whole entry): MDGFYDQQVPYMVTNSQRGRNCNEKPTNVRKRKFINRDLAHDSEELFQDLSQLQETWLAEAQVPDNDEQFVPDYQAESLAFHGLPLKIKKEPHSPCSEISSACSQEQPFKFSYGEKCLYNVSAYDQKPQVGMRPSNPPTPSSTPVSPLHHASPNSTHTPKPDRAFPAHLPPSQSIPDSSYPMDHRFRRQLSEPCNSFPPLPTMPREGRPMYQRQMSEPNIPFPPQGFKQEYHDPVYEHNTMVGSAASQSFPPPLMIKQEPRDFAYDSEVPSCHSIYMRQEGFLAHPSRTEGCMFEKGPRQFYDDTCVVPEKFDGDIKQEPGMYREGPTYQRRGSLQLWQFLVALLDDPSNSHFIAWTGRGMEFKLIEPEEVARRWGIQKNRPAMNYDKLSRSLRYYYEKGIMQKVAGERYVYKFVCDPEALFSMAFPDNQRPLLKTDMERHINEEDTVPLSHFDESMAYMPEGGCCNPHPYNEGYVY
For the next assay, the target named is ETV6 (Homo sapiens, UniProt P41212 1-452). The procedure, abridged:
as §1

Sequence of ELF1 (P32519 whole entry): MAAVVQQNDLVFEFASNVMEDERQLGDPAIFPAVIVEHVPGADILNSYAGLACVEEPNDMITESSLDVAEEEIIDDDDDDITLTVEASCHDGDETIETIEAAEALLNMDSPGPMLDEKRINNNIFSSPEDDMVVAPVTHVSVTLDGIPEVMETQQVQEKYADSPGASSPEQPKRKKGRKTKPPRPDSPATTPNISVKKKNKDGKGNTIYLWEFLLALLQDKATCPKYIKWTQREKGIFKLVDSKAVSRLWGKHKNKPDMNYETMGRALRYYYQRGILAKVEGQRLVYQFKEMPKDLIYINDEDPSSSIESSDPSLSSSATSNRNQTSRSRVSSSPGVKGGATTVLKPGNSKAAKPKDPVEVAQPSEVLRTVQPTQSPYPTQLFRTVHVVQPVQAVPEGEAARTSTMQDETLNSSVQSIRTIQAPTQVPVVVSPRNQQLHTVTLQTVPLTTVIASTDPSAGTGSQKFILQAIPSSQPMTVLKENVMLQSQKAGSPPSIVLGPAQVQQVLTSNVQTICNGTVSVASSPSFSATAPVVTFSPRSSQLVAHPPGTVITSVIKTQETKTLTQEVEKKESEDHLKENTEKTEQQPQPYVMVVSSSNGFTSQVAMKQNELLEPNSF
Sequence of ETV6 (P41212 whole entry): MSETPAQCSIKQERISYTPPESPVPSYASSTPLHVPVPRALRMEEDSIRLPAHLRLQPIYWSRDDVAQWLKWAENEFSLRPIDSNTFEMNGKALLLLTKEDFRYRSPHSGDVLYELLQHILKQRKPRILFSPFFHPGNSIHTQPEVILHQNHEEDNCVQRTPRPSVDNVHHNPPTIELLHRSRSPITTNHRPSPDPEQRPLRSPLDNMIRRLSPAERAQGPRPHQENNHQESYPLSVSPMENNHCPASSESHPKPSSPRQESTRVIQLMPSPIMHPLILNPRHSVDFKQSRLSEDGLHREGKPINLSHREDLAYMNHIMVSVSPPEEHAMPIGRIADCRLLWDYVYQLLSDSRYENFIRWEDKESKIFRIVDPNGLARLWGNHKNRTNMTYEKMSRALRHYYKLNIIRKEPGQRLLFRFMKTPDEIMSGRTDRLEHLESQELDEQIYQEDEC
Sequence of SPIB (Q01892 whole entry): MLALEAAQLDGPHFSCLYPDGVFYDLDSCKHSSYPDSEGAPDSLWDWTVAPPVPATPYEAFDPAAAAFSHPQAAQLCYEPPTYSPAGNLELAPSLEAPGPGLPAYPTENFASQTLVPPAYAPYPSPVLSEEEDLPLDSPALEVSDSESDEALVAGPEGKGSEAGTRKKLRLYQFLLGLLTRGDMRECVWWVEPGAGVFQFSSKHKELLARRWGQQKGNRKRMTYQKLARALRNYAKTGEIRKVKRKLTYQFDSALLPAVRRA
Sequence of ELF4 (Q99607 whole entry): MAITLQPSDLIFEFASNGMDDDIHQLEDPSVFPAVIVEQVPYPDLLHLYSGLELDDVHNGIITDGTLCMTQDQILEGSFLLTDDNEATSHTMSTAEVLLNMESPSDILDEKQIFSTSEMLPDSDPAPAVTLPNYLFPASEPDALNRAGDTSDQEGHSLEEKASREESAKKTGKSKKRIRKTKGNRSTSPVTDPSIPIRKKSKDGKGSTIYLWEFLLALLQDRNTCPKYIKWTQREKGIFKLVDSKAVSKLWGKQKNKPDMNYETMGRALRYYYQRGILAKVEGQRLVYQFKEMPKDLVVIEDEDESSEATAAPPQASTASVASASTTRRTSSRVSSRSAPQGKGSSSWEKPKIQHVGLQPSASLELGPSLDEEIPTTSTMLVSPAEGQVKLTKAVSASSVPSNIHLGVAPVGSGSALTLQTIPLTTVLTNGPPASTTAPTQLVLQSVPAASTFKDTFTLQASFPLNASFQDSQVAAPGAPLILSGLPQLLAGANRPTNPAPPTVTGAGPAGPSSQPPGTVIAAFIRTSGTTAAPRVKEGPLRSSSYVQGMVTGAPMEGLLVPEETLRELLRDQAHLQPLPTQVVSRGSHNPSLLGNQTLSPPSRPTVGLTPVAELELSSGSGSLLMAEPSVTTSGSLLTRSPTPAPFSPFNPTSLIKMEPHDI

With TAGGTA, the binding signal with FLI1 was 1.02 fold enrichment (6-mer frequency, TF over GST control); in the assay with ELK1, 1.06 fold enrichment (6-mer frequency, TF over GST control); in the assay with ELF3, 1.12 fold enrichment (6-mer frequency, TF over GST control); with ERF, 1.08 fold enrichment (6-mer frequency, TF over GST control); in the assay with ETV3L, 1.01 fold enrichment (6-mer frequency, TF over GST control); with ETS2 it was 1.03 fold enrichment (6-mer frequency, TF over GST control). The binding signal with ETV7 was 1.1 fold enrichment (6-mer frequency, TF over GST control).
On to TGGTTG, for which the binding signal is 1.04 fold enrichment (6-mer frequency, TF over GST control) with FLI1; 1.02 fold enrichment (6-mer frequency, TF over GST control) with ELK1; 1.01 fold enrichment (6-mer frequency, TF over GST control) in the assay with ERG; 1.02 fold enrichment (6-mer frequency, TF over GST control) in the assay with ELF1; 1.02 fold enrichment (6-mer frequency, TF over GST control) in the assay with EHF; 1.08 fold enrichment (6-mer frequency, TF over GST control) with SPIB. Also, the binding signal with ELK3 was 1.03 fold enrichment (6-mer frequency, TF over GST control); with SPIC, 1.08 fold enrichment (6-mer frequency, TF over GST control); with ELF4 it was 1.03 fold enrichment (6-mer frequency, TF over GST control); with ELK4, 1.09 fold enrichment (6-mer frequency, TF over GST control); with ETV1 it was 1.05 fold enrichment (6-mer frequency, TF over GST control); with ERF, 1.1 fold enrichment (6-mer frequency, TF over GST control). For the same sequence, the binding signal in the assay with ETV3L was 1.03 fold enrichment (6-mer frequency, TF over GST control); in the assay with ETS2, 1.08 fold enrichment (6-mer frequency, TF over GST control); in the assay with ETV6, 1 fold enrichment (6-mer frequency, TF over GST control).
